In all, about 4,000 compounds went through this assay and about 60 (2%) were called active.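 How the source made its calls: active means duplicate-averaged calcium fluorescence ratio at least three times the standard deviation of buffer wells, a nonspecific response in parental cells; inactive means the rest.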 This excerpt belongs to a sample that is enriched for actives.

This test in a line: nonspecific calcium signal in parental HEK293, confirmation, counter-screen for MrgX1 antagonist project, parental HEK293 cells, Fluo-4 calcium flux (AID 624111). The following applies: parental HEK293, Fluo-4 calcium fluorescence, FDSS; at 10 µM.
Consider `COC(=O)c1ccc(C2C3=C(Nc4nnnn42)c2ccccc2OC3)cc1` (configuration not stated), for which the fluorescence ratio F(max-min)/F0 result was “inactive”.
The result for `COC(=O)Cn1c(O)c(N=NC(=O)OC)c2ccccc21` reads “inactive”.
With `Cc1c(C)c2c(OCC(=O)N[C@@H](C(=O)O)c3ccccc3)cc3c(c2oc1=O)CCC(C)(C)O3`, the fluorescence ratio F(max-min)/F0 entry is “inactive”.
The entry for `O=C(Nc1ccccc1N1CCOCC1)c1csc2c1CCCC2` is “inactive”; for `CCOC(=O)N1CCN(C(=O)COCc2cc(-c3ccc4c(c3)OCO4)on2)CC1` it is “inactive”.
As for `COc1ccc(OC)c(C(=O)c2ccc(Cl)cc2)c1`, the fluorescence ratio F(max-min)/F0 result was “inactive”.
Turning to `CC1(C)CC2CC(C)(CN2c2ncnc3ccc(Br)cc23)C1` (configuration not stated), the fluorescence ratio F(max-min)/F0 entry was “inactive”.
The result for `COC(=O)c1c(NC(=O)c2c(Cl)cnn2C)sc(C)c1C` reads “inactive”.
Turning to `COC(=O)c1c(NC(=O)CN(c2ccc(C)c(C)c2)S(C)(=O)=O)sc2c1CCCC2`, the fluorescence ratio F(max-min)/F0 result is “inactive”.
As for `Cc1ccc2c(c1)c1ncnc(N3CCc4ccccc4C3)c1n2C`, the fluorescence ratio F(max-min)/F0 entry is “inactive”.
As for `CCCCOC(=O)CNc1nnc(SCC(=O)OCC)[nH]c1=O`, the fluorescence ratio F(max-min)/F0 entry was “inactive”.
The result for `COc1ccc(-n2c(SCC(=O)NCc3ccco3)nnc2-c2c[nH]c3ccccc23)cc1` reads “inactive”.
For the molecule `O=C(CN1CCN(c2ccccn2)CC1)NC1CCCCC1`, the fluorescence ratio F(max-min)/F0 result was “inactive”.
The entry for `Cc1nc2ccccc2cc1OCc1ccc(F)cc1` is “inactive”; for `COCc1nnc(NC(=O)c2ccc3c(c2)OCO3)s1` it is “inactive”.
The entry for `COc1cccc(CNC(=O)C2CCN(S(=O)(=O)c3cccc4cccnc34)CC2)c1` is “inactive”.
The result for `Cc1nonc1C1CCCN1Cc1nc(-c2ccc(F)cc2F)oc1C` (configuration not stated) reads “inactive”; that for `Cc1[nH][nH]c(=O)c1C(c1ccc(-c2ccc(Cl)cc2)o1)c1c(C)[nH][nH]c1=O`, “inactive”; that for `Nc1ccc(Oc2ccc(Cl)cc2)cc1`, “inactive”.
Consider `CCOC(=O)c1c(C)[nH]c(=S)c(C#N)c1-c1ccccc1`, for which the fluorescence ratio F(max-min)/F0 result is “inactive”.
Turning to `COc1cc(CCC(=O)Nc2ccncc2Cl)cc(OC)c1OC`, the fluorescence ratio F(max-min)/F0 entry is “inactive”.
The entry for `CCOc1ccc(C2=CC(c3ccccc3)n3ncnc3N2)cc1` (configuration not stated) is “inactive”.
In the case of `CCOC(=O)Nc1ccc2c(c1)N(C(=O)CCN1CCN(CCO)CC1)c1ccccc1CC2`, the fluorescence ratio F(max-min)/F0 result was “inactive”.
Regarding `CCOC(=O)Cc1csc(SCc2cc(=O)oc3cc(O)ccc23)n1`, the fluorescence ratio F(max-min)/F0 entry was “inactive”.
The result for `CCOC(=O)c1c(NC(=O)CSc2cn(CC)c3ccccc23)sc2c1CCC2` reads “inactive”; that for `Cc1occc1C(=O)Nc1nnc(-c2ccncc2)s1`, “inactive”.
On to `O=C(Cc1ccccn1)c1ccc(O)cc1O`, for which the fluorescence ratio F(max-min)/F0 entry is “inactive”.
As for `CC1CCN(S(=O)(=O)c2nnc(NC(=O)COc3ccccc3F)s2)CC1`, the fluorescence ratio F(max-min)/F0 entry is “inactive”.
Turning to `C=CCNC(=O)c1cc(-c2ccccc2O)on1`, the fluorescence ratio F(max-min)/F0 result is “inactive”.
Regarding `O=C1C(=O)N(CC2COc3ccccc3O2)c2ccccc21` (configuration not stated), the fluorescence ratio F(max-min)/F0 entry is “inactive”.
The entry for `Cc1cc(=O)oc2cc(NC(=O)C3CC(=O)N(Cc4ccccc4)C3)ccc12` (configuration not stated) is “inactive”; for `COc1ccc(S(=O)(=O)N2CCN(C(=O)NC3CCCCC3)CC2)cc1` it is “inactive”.
The entry for `O=C1Cc2ccccc2Sc2ccc(Cl)cc21` is “inactive”; for `Cc1ccc(C(=O)COC(=O)CCN2C(=O)C3C4CC(C(Br)C4Br)C3C2=O)cc1` (configuration not stated) it is “inactive”; for `S=C(NCc1ccc(Cl)cc1)NC12CC3CC(CC(C3)C1)C2` it is “inactive”.
Consider `CN1C(CC(=O)Nc2ccc(Br)cc2)c2ccccc2CC1(C)C` (configuration not stated), for which the fluorescence ratio F(max-min)/F0 result was “inactive”.
The result for `Cc1ccc(OC(=O)c2cc3ccccc3o2)cc1` reads “inactive”.
The entry for `CCc1nnc(NC(=O)CSc2nc3c(c(=O)n2-c2ccccc2OC)SCC3)s1` is “inactive”; for `Cc1ccc(NC2(C#N)C(=O)Nc3ccccc32)cc1` (configuration not stated) it is “inactive”; for `CCN(CC)CC(=O)Nc1nn(-c2ccccc2)nc1C(N)=O` it is “inactive”.
Turning to `O=S(=O)(c1ccc2ccccc2c1)N1CCN(S(=O)(=O)N2CCOCC2)CC1`, the fluorescence ratio F(max-min)/F0 entry is “inactive”.
With `COc1ccc(C(=O)NNC(=S)NC(=O)c2ccccc2)cc1`, the fluorescence ratio F(max-min)/F0 entry is “inactive”.
As to `CN1/C(=C\C=C2\N=C(c3ccc(F)cc3)OC2=O)C(C)(C)c2ccccc21`, the fluorescence ratio F(max-min)/F0 entry is “inactive”.
With `CCc1ccc(N(CC(=O)Nc2sc3c(c2C(=O)OC)CCCC3)S(C)(=O)=O)cc1`, the fluorescence ratio F(max-min)/F0 entry was “inactive”.
The entry for `COc1ccc2c(c1)OC(O)(C(F)(F)C(F)F)CC2=O` (configuration not stated) is “inactive”.
For `Brc1ccccc1C1Nc2cccc3cccc(c23)N1`, the fluorescence ratio F(max-min)/F0 entry is “inactive”.
The entry for `Cc1cc(C)n(CCNC(=O)CC2C(=O)NCCN2Cc2ccc(C)o2)n1` (configuration not stated) is “inactive”.
As to `Cc1ccc(CS(=O)(=O)c2ncc(Cl)c(C(=O)Nc3nnc(C)s3)n2)cc1`, the fluorescence ratio F(max-min)/F0 entry is “inactive”.
The entry for `COc1cc(C(F)(F)F)nc2c(Br)c(C(C)(C)C)nn12` is “inactive”; for `Cc1ccc(-c2nn(C(C)(C)C)c3ncnc(N)c23)cc1` it is “inactive”.
The result for `CCOC(=O)C1=C(O)CSC1=Nc1cccc(Cl)c1` reads “inactive”; that for `O=C(c1cccs1)C1C(c2ccc(Br)cc2)NC(=S)NC1(O)C(F)(F)F` (configuration not stated), “inactive”.
The entry for `CCOCc1nnc(NC(=O)CCC2CCCCC2)s1` is “inactive”; for `CCCc1cc(=S)n2c([nH]c3ccccc32)c1C#N` it is “inactive”; for `CC(=O)N1c2ccc(S(=O)(=O)N3CCCC(C(=O)Nc4cccc(Cl)c4)C3)cc2CC1C` (configuration not stated) it is “inactive”.
With `CCOC(=O)c1cn(Cc2cccc(C)c2)nn1`, the fluorescence ratio F(max-min)/F0 entry was “inactive”.
With `COc1ccc(C(=O)Nc2c(N)nc(SCC(=O)N3CCC(C)CC3)[nH]c2=O)cc1OC`, the fluorescence ratio F(max-min)/F0 result was “inactive”.
In the case of `CCOC(=O)CNC(=O)CSc1nc2cccnc2n1CC`, the fluorescence ratio F(max-min)/F0 entry was “inactive”.
The result for `O=C(c1ccc(O)cc1)c1ccc(C(=O)O)c(C(=O)O)c1` reads “inactive”; that for `O=C(Nc1ccccc1N1CCCCC1)c1ccc2nccnc2c1`, “inactive”; that for `O=C(O)CSC(NC(=O)c1cccnc1)(C(F)(F)F)C(F)(F)F`, “inactive”.
For the molecule `CN(C)CCn1c(=S)[nH]c2ccc(Cl)cc2c1=O`, the fluorescence ratio F(max-min)/F0 result was “inactive”.
With `CC1CCCCN1S(=O)(=O)c1ccc(C(=O)Nc2nnc(-c3cccs3)o2)cc1` (configuration not stated), the fluorescence ratio F(max-min)/F0 entry is “inactive”.
The result for `O=C(Cn1c(-c2cncs2)nc2ccccc21)NC1CCCC1` reads “inactive”.
On to `Cc1onc(-c2ccccc2)c1C(=O)NNC(=S)NC(=O)c1ccc(F)cc1`, for which the fluorescence ratio F(max-min)/F0 result was “inactive”.
The result for `COc1ccc([N+](=O)[O-])cc1NC(=O)COC(=O)/C=C/c1ccco1` reads “inactive”.
The result for `Cc1cccc(NC(=O)C(C)N2C(=O)C3C4CC(C(Br)C4Br)C3C2=O)c1` (configuration not stated) reads “inactive”.
Regarding `CCOC(=O)C1=C(O)/C(=C/c2cc(C)n(-c3ccccc3)c2C)N=C1C`, the fluorescence ratio F(max-min)/F0 result was “inactive”.
In the case of `Cc1nn(-c2ccccc2)c2c1C(c1ccc(F)cc1)C(C#N)=C(N)O2` (configuration not stated), the fluorescence ratio F(max-min)/F0 entry is “inactive”.
The result for `CCCCC(=O)Nc1ccc2c(c1)C(=O)NC2=O` reads “inactive”; that for `CCOc1ccc2nc(/N=C/c3nc(-c4ccccc4)oc3O)sc2c1`, 0.438 (active).
The result for `COc1ccccc1Oc1nc(-c2cccnc2)nc2ccccc12` reads “inactive”; that for `O=C(Oc1ccc(C(=S)N2CCOCC2)cc1)c1ccc(F)cc1`, “inactive”; that for `COc1ccc(NC(=O)c2cc(-c3ccc(C)o3)nc3ccccc23)cc1`, “inactive”.
For the molecule `COc1cccc(-c2cnc(OC(C)(C)C)nc2OC(C)(C)C)c1`, the fluorescence ratio F(max-min)/F0 entry was “inactive”.
`Cc1c(C(=O)N2CCN(c3ccc(F)cc3)CC2)oc2c1C(=O)CCC2`: the fluorescence ratio F(max-min)/F0 entry was “inactive”.
The result for `O=C(CCN1CCc2ccccc2C(O)(c2ccccc2)C1)c1ccc2c(c1)OCCO2` (configuration not stated) reads “inactive”; that for `COc1ccc(Nc2nc(-c3cccnc3)nc3ccccc23)cn1`, “inactive”; that for `COc1cc2c(cc1O)C(SC)=NC(C)(C)C2`, “inactive”.
In the case of `COCCNC(=O)C1CCN(S(=O)(=O)c2ccc3c(c2)OCCO3)CC1`, the fluorescence ratio F(max-min)/F0 result was “inactive”.
With `CCS(=O)(=O)c1ccc2c(c1)N(S(=O)(=O)c1ccccc1)CC(C(=O)O)O2` (configuration not stated), the fluorescence ratio F(max-min)/F0 result is “inactive”.
The figure for `N#CC1=C(N)Oc2c(sc3ccccc23)C1c1ccco1` (configuration not stated) is 0.504 (active); for `O=C(CC(O)(C(F)(F)F)C(F)(F)F)Nc1ccc(Cl)c(Cl)c1` it is “inactive”; for `CC(C)OCCCNc1ncnc2c1[nH]c1ccc(F)cc12` it is “inactive”.
Regarding `COc1cc(C2/C(=C(\O)c3ccc4c(c3)CC(C)O4)C(=O)C(=O)N2Cc2ccco2)ccc1O` (configuration not stated), the fluorescence ratio F(max-min)/F0 result is “inactive”.
The result for `Cc1ccc(-n2[nH]c(C)c(/C=N/N3C(=O)c4cccc5cccc(c45)C3=O)c2=O)cc1` reads “inactive”.
The result for `CC(=O)N(C)c1ccc(NC(=O)C(F)(F)F)cc1` reads “inactive”.
For the molecule `CCC(C)Sc1nc(C)nc2c1c(=O)n(C)c(=O)n2C` (configuration not stated), the fluorescence ratio F(max-min)/F0 entry is “inactive”.
With `Cc1cccc(-n2c(Cc3cc(=O)[nH]c(=O)[nH]3)nnc2SC(C)C)c1`, the fluorescence ratio F(max-min)/F0 entry is “inactive”.
Consider `O=C(c1cccc(S(=O)(=O)Nc2ccccc2Cl)c1)N1CCN(C(=O)c2ccco2)CC1`, for which the fluorescence ratio F(max-min)/F0 result is “inactive”.
For `Cc1ccc2nc(Nc3ccccc3)cc(C)c2c1`, the fluorescence ratio F(max-min)/F0 entry is “inactive”.
As for `COc1ccc(C(=O)CSc2n[nH]c(N)n2)cc1`, the fluorescence ratio F(max-min)/F0 result was “inactive”.
The result for `Cc1ccc2nc(-c3ccc(NC(=O)CN(C)S(=O)(=O)c4ccccc4)cc3)sc2c1` reads “inactive”; that for `NC(=O)c1c(Nc2nc3c(F)cccc3s2)sc2c1CCCC2`, “inactive”.
For the molecule `CCCc1nc2c(c(=O)c3ccccc3n2C)c(=O)n1C1CCCCCC1`, the fluorescence ratio F(max-min)/F0 result was “inactive”.
Turning to `COc1ccc(C2SCCN2S(=O)(=O)c2ccccc2)cc1OC` (configuration not stated), the fluorescence ratio F(max-min)/F0 result was “inactive”.
The entry for `COc1ccc(Cc2nc(-c3ccccn3)no2)cc1OC` is “inactive”; for `CCN(CC)c1ccc(C2C3CCCCC3(O)CCN2CC(=O)Nc2ccccc2)cc1` (configuration not stated) it is “inactive”; for `O=C1C(Cc2ccc(O)cc2)NC(=S)N1Cc1ccccc1` (configuration not stated) it is “inactive”.
The result for `O=c1cc(CSc2ccccn2)nc(N2CCN(c3ccccc3)CC2)[nH]1` reads “inactive”; that for `COc1ccccc1N(CC(=O)N1CCCCC1)S(=O)(=O)c1ccccc1`, “inactive”; that for `Cc1nc(C)c(-c2csc(NCCc3ccccc3)n2)s1`, “inactive”.
In the case of `CCc1cc2c(SCC(=O)Nc3ncc(Cl)c(C)c3Cl)ncnc2s1`, the fluorescence ratio F(max-min)/F0 result was “inactive”.
In the case of `Cc1ccc(Nc2nc(-c3ccc(O)cc3O)cs2)nc1`, the fluorescence ratio F(max-min)/F0 result was “inactive”.
On to `CCOC(=O)c1[nH]c2ccc(C)cc2c1N=C(C)N(C)C`, for which the fluorescence ratio F(max-min)/F0 entry was “inactive”.
The result for `CC(=O)Nc1ccc(OC(=O)COc2ccc(Br)cc2)cc1` reads “inactive”; that for `Cc1cccc(NC(=O)COc2ccccc2C)n1`, “inactive”; that for `Cc1ccc(N/C(N)=N/c2nc(C(F)(F)F)cc(C(F)(F)F)n2)cc1`, “inactive”.
For the molecule `Cc1nccn1CCC1CCCCN1C(=O)CCc1nnc(-c2ccsc2)o1` (configuration not stated), the fluorescence ratio F(max-min)/F0 result was “inactive”.
With `CCOC(=O)c1c(NC(=O)CNC2CCCc3ccccc32)sc(C(N)=O)c1C` (configuration not stated), the fluorescence ratio F(max-min)/F0 result was “inactive”.
The result for `CN(c1cccc(NC(=O)Nc2ccc(Cl)cc2)c1)S(C)(=O)=O` reads “inactive”.
The result for `CC(=O)N(C1=C(Cl)C(=O)c2ccccc2C1=O)c1ccc(C(=O)O)cc1` reads “inactive”.
